Jurkat NFkB inh: inhibitors of the PMA/ionomycin-induced NF-kB reporter in Jurkat cells. PMA/ionomycin-induced NF-kB luciferase reporter, luminescence. inhibition, % at 4 µM. 330,000 compounds, 0.53% hits. AID 435003; in the data active = inhibition above about 50%
KLF5 inh: suppresses KLF5 promoter-driven expression; DLD-1 KLF5 promoter-luciferase reporter, luminescence; inhibition, % at 5 µM; 290,000 compounds, 0.23% hits; AID 1700;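 active = inhibition above a per-plate limit of that plate's mean compound inhibition plus 3 SD, cut at about 60% in these data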;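 also: 0% = DMSO wells and 100% = LY294002 at 200 µM; higher means less KLF5 promoter-driven luciferase light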
Mdm2-MdmX inh: inhibitors of human Mdm2/MdmX interaction | O15151+Q00987 | SaOS-2 split-luciferase Mdm2/MdmX complementation, luminescence | inhibition, % at 8 µM | 330,000 compounds, 3% hits | AID 485346;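 active = inhibition of at least 50% at 8 µM in the primary screen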
Target sequence (O15151 whole entry, looked up): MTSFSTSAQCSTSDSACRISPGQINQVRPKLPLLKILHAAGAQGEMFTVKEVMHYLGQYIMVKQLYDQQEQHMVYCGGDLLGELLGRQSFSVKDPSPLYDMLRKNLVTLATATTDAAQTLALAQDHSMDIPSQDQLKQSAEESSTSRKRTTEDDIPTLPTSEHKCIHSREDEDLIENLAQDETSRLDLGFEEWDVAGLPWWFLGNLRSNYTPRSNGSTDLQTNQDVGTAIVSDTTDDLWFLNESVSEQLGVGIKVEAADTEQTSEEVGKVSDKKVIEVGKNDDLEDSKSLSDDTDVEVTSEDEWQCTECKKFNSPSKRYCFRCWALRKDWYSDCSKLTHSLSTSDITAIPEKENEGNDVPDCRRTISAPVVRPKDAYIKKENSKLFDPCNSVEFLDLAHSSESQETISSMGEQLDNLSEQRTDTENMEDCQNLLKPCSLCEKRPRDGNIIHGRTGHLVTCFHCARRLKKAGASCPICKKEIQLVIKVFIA
Target sequence (Q00987 whole entry, looked up): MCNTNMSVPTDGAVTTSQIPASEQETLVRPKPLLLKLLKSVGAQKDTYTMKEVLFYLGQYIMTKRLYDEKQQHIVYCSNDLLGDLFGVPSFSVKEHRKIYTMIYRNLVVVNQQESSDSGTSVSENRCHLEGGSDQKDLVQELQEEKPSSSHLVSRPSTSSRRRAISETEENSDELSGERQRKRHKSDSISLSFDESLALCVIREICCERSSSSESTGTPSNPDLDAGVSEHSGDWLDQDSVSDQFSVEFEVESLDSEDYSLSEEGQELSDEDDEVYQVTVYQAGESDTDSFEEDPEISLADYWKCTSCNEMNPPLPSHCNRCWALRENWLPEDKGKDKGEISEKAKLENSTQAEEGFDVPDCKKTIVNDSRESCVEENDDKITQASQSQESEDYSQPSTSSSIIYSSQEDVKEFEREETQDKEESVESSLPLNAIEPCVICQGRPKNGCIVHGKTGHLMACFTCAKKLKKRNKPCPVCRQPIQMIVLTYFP
aSyn UTR inh: MLPCN primary screen, SNCA 5' untranslated region; alpha-synuclein 5'UTR reporter, inhibitor activity; inhibition, % (tested at 7.5 µM); 300,000 compounds, 0.82% hits; in the data active = inhibition above about 60%;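 also: H4 neuroglioblastoma cells stably carrying SNCA 5'UTR luciferase fusion; 0% = DMSO wells and 100% = positive control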
697 NFkB inh: lowers PMA/ionomycin-induced NF-kB signal in 697 B cells; inhibition, % at 4 µM; 697 B-cell NF-kB luciferase reporter, 16 h; AID 435022; 330,000 compounds, 0.33% hits; in the data active = inhibition above about 35%
Gli-Sufu block: antagonists of Gli-Sufu signaling; 340,000 compounds, 0.74% hits; inhibition, % at 5 µM; Sufu-KO-LIGHT fibroblasts, Gli luciferase reporter luminescence;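 active = inhibition above about 55%, limit read from the data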;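 also: 0% = DMSO-treated cells and 100% = wells with medium but no cells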
Mdm2-MdmX conf: confirmation of human Mdm2/MdmX interaction inhibitors. inhibition, % at 8 µM. shares compounds with Mdm2-MdmX inh. Mdm2-MdmX binding, luminescent assay. 10,000 compounds, 55% hits; in the data active = inhibition above about 40%
Full FLuc ctr: inhibits full-length luciferase, flagging false Mdm2/MdmX hits | shares compounds with Mdm2-MdmX inh | SaOS-2 full-length luciferase counterscreen, luminescence | inhibition, % at 8 µM | 6,200 compounds, 77% hits;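 active = mean inhibition at 8 µM reaching about 37%, which flags the compound as non-specific, limit read from the data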;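 also: p53-null SaOS-2 cells with luciferase driven by a doxycycline-inducible promoter; compound on cells about two nights before reading with doxycycline added after day one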
* marks the source's active call; other numbers are inactive results. Sampled rows, rich in hits. Any-hit rate of the full collection: about 4.1%.

CC(C)(C)NC(=S)N/N=C/c1c(Cl)cccc1Cl was read as Jurkat NFkB inh 2, KLF5 inh -31, Mdm2-MdmX inh 13, aSyn UTR inh 20, 697 NFkB inh -7 and Gli-Sufu block 3.
`O=C(NCc1ccccc1)C1(CC2CC(c3ccccc3)=NO2)CCNCC1` (stereo not given) gave Jurkat NFkB inh 5, Mdm2-MdmX inh 41, 697 NFkB inh 7 and Gli-Sufu block 14.
`Cc1ccc(NC(=O)/C(=C/c2cccc([N+](=O)[O-])c2)NC(=O)C2CCCCC2)c(C)c1` gave Jurkat NFkB inh 14, KLF5 inh 7, Mdm2-MdmX inh 88*, aSyn UTR inh -3, 697 NFkB inh 28, Gli-Sufu block 14 and Mdm2-MdmX conf -15.
For CN(C)CC/C=C1\c2ccc(F)cc2Sc2cc(F)c(Cl)cc21 the results were Jurkat NFkB inh -8, Mdm2-MdmX inh 55*, aSyn UTR inh 103*, 697 NFkB inh -4, Gli-Sufu block 45 and Mdm2-MdmX conf 33.
CCN(CC)CCNc1ncnc2c1sc1nc(N3CCOCC3)c3c(c12)CC(C)(C)SC3 was read as Jurkat NFkB inh 17, KLF5 inh -12, Mdm2-MdmX inh 63*, aSyn UTR inh 18, 697 NFkB inh -26, Gli-Sufu block 9, Mdm2-MdmX conf 40 and Full FLuc ctr 54*.
O=C(NCC1CC1)c1cccc2c1C(=O)c1ccc(-c3ccc(OC(F)(F)F)cc3)cc1S2(=O)=O was read as Jurkat NFkB inh 0, Mdm2-MdmX inh 66*, 697 NFkB inh 2, Gli-Sufu block -8 and Mdm2-MdmX conf 8.
`O=C(COC(=O)c1cccnc1)Nc1ccc2c(c1)OCO2` gave Jurkat NFkB inh 7, KLF5 inh -46, Mdm2-MdmX inh 20, aSyn UTR inh -13, 697 NFkB inh 13 and Gli-Sufu block 9.
`CCN(CC)CCNC(=O)c1ccc(NC(=O)C2CCN(c3ncnc4sc(C)c(C)c34)CC2)cc1` gave Jurkat NFkB inh 7, KLF5 inh -39, Mdm2-MdmX inh 91*, aSyn UTR inh -34, 697 NFkB inh -42, Gli-Sufu block 4, Mdm2-MdmX conf 61* and Full FLuc ctr 22.
Screening Cc1c(Cl)cccc1N(CC(=O)NC1CCCCC1)S(C)(=O)=O returned Jurkat NFkB inh 7, KLF5 inh -17, Mdm2-MdmX inh 25, aSyn UTR inh -1, 697 NFkB inh 13 and Gli-Sufu block 5.
For On1onc2c3cc(-c4ccccc4)nc3ccc21 the results were Jurkat NFkB inh -9, KLF5 inh -3, Mdm2-MdmX inh 69*, 697 NFkB inh -140, Gli-Sufu block 65*, Mdm2-MdmX conf 58* and Full FLuc ctr 65*.
`CCN(CC)c1ccc(/C=N/Nc2ccc(C)cc2)c(O)c1` gave KLF5 inh -21 and Gli-Sufu block 12.
COc1cccc(NC(=O)Nc2nc(SC(C)(C)C)ns2)c1 was read as Jurkat NFkB inh -22, KLF5 inh -63, Mdm2-MdmX inh 93*, aSyn UTR inh -130, 697 NFkB inh -45, Gli-Sufu block -14, Mdm2-MdmX conf 72* and Full FLuc ctr 57*.
For CN1CCCN(C(=O)c2cc(-c3ccc(Cl)c(Cl)c3Cl)nc3ccccc23)CC1 the results were Jurkat NFkB inh -7, KLF5 inh 0, Mdm2-MdmX inh 53*, aSyn UTR inh -53, 697 NFkB inh -3, Gli-Sufu block 4, Mdm2-MdmX conf 28 and Full FLuc ctr 76*.
For COc1ccc2[nH]c(CN3CCC(CO)(CCOc4ccccc4)CC3)c(C)c2c1 the results were Jurkat NFkB inh -11, KLF5 inh -16, Mdm2-MdmX inh 41, aSyn UTR inh 20, 697 NFkB inh 7 and Gli-Sufu block 20.
CCn1nc([N+](=O)[O-])c2c(-c3nc4ccccc4o3)c(N)n(CCCOC)c2c1=O was read as Jurkat NFkB inh -4, KLF5 inh -15, Mdm2-MdmX inh 47, aSyn UTR inh 35, 697 NFkB inh 1 and Gli-Sufu block -2.
CC1CCN(C2CCN(S(=O)(=O)c3ccc(C(F)(F)F)cc3)CC2)CC1 was read as Jurkat NFkB inh -19, KLF5 inh -19, Mdm2-MdmX inh -21, aSyn UTR inh 24, 697 NFkB inh -50 and Gli-Sufu block 25.
CCNC(=O)C(=O)N/N=C/c1cc([N+](=O)[O-])ccc1O was read as Jurkat NFkB inh -6, KLF5 inh -35, Mdm2-MdmX inh 2, aSyn UTR inh -3, 697 NFkB inh -20 and Gli-Sufu block 1.
Cc1nn(-c2ccccc2)c(N2CCCC2)c1/C=N/NC(=O)c1cc(-c2ccccn2)nc2ccccc12 was read as Jurkat NFkB inh 15, KLF5 inh -9, Mdm2-MdmX inh 63*, aSyn UTR inh -5, 697 NFkB inh 33, Gli-Sufu block 2 and Mdm2-MdmX conf 15.
`N#Cc1nc(NCC(F)F)nc(Nc2cc(F)cc(F)c2)n1` gave Jurkat NFkB inh 2, Mdm2-MdmX inh 64*, 697 NFkB inh -13, Gli-Sufu block -125, Mdm2-MdmX conf 58* and Full FLuc ctr 28.
For COc1ccc(-c2cc(C(=O)Nc3cccc(S(=O)(=O)NCc4ccco4)c3)c3ccccc3n2)cc1OC the results were Jurkat NFkB inh 5, KLF5 inh -5, Mdm2-MdmX inh 54*, aSyn UTR inh 23, 697 NFkB inh 13, Gli-Sufu block 5, Mdm2-MdmX conf 66* and Full FLuc ctr 64*.
O=C(CCl)Nc1cn(-c2ccccc2)nc1-c1ccc(F)cc1 was read as Jurkat NFkB inh -1, KLF5 inh 6, Mdm2-MdmX inh 86*, aSyn UTR inh -19, 697 NFkB inh -2, Gli-Sufu block 6, Mdm2-MdmX conf 44* and Full FLuc ctr 33.
For Cn1c(N)c(C(=O)COC(=O)c2ccccc2C(=O)c2ccc(Cl)c([N+](=O)[O-])c2)c(=O)n(C)c1=O the results were Jurkat NFkB inh -6, Mdm2-MdmX inh 99*, 697 NFkB inh 19, Gli-Sufu block -4, Mdm2-MdmX conf 62* and Full FLuc ctr 26.
For Cc1cccc(N2CCN(C(=O)c3cc(S(=O)(=O)N4CCOCC4)cn3C)CC2)c1C the results were Jurkat NFkB inh -5, KLF5 inh 1, Mdm2-MdmX inh 28, aSyn UTR inh -15, 697 NFkB inh 1 and Gli-Sufu block -9.
For CCOC(=O)N1CCN(C(=O)CCCn2c(=S)[nH]c3ccsc3c2=O)CC1 the results were Jurkat NFkB inh -10, KLF5 inh -9, Mdm2-MdmX inh 6, aSyn UTR inh 6, 697 NFkB inh 18 and Gli-Sufu block -36.

Assay outcomes: PubChem, several laboratories
